Screens from PubChem.
G9a inh-1 – blocks human histone lysine methyltransferase G9a; Q96KQ7; G9a H3K9 monomethylation, AlphaScreen, 2 h; Potency, µM (top dose mostly 102 µM), for inactives: at the highest dose activity, negative = inhibition, usual class: inhibitors; hit rate 8.8% among 350,000; also: potency is read from the fitted curve at half-maximal effect; % is scaled to controls: 0 for no effect and ±100 for the full control effect; nearly all actives have a fitted effect of over 75% in size
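AlphaScreen read-out: biotin-H3K9 peptide (500 nM) methylation by 20 nM enzyme with 20 uM SAM, 2 h at room temperature after 15 min compound preincubation; anti-monomethyl H3K9 antibody plus donor/acceptor beads, 10 min dark.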
BAZ2B inh – inhibitors of human BAZ2B bromodomain. Q9UIF8. AlphaScreen BAZ2B-H3K14Ac peptide displacement. Potency, µM (doses to about 114 µM), for inactives: top-dose activity change, negative = inhibition, most hits filed as inhibitors. hit rate 4.4% among 360,000. AID 504333; also: potency is read from the fitted curve at half-maximal effect; % is scaled to controls: 0 for no effect and ±100 for the full control effect; nearly all actives have a fitted effect of over 60% in size
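AlphaScreen displacement of biotin-H3(5-23)K14Ac peptide (50 nM final) from BAZ2B (50 nM final) in PBS pH 7.4, 0.01% Tween-20; complex preformed 30 min RT, then compounds (top 110 uM) 30 min RT, beads 20 min dark.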
Sfp inh – Sfp phosphopantetheinyl transferase inhibition | Potency, µM, for inactives: largest response in the series, negative = inhibition, hits mostly inhibitors | hit rate 3.5% among 310,000 | AID 1490 | Biochemical Sfp PPTase activity, qHTS;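 also: the enzyme is Sfp with the accession as filed and its product quenches rhodamine fluorescence; potency is read from the fitted curve at half-maximal effect; 0% = enzyme reaction without inhibitor and -100% = no enzyme wells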
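Step 1, compound plus 15 nM Sfp-PPTase, 15 min, room temperature. Step 2, add rhodamine-CoA (5 uM) and BHQ-2-YbbR (12.5 uM). Step 3, read 525/598 nm fluorescence at 0 and 30 min.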
HP1b binding inh – inhibitors of HP1-beta chromodomain binding to methylated histone tails; P83916; AlphaScreen HP1-beta / biotin-H3K9me3 peptide binding; Potency, µM (series often up to 114 µM), inactives show at the highest dose activity change, negative = inhibition, actives largely listed as inhibitors; hit rate 0.56% among 390,000; AID 540317; also: potency is read from the fitted curve at half-maximal effect; nearly all actives have a fitted effect of over 70% in size
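HP1-beta protein (50 nM final) preincubated 30 min at room temperature with biotinylated H3(1-18)K9me3 peptide (50 nM) in PBS pH 7.4, 0.01% Tween-20, then compound added for 30 min. AlphaScreen streptavidin donor/nickel chelate acceptor beads (10 ug/mL final), 30 min dark, luminescence read.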
JMJD2A Tudor – inhibitors of human JMJD2A Tudor domain | O75164 | AlphaScreen JMJD2A-Tudor / H3K4me3 peptide binding | Potency, µM (titrated, usually from 114 µM), for inactives: top-dose activity change, negative = inhibition, usual class: inhibitors | hit rate 4.4% among 390,000 | AID 504339; also: potency is read from the fitted curve at half-maximal effect; % is scaled to controls: 0 for no effect and ±100 for the full control effect; nearly all actives have a fitted effect of over 50% in size
PLK1 PBD block – inhibitors of human PLK1 polo-box domain binding; P53350; Plk1 PBD binding of FITC phosphopeptide, fluorescence polarization; Potency, µM, inactives show max response, negative = inhibition, actives largely listed as inhibitors; hit rate 2.8% among 360,000; AID 720504; also: potency is read from the fitted curve at half-maximal effect; series mostly up to about 57 µM; % is scaled to controls: 0 for no effect and ±100 for the full control effect; nearly all actives have a fitted effect of over 65% in size
JMJD2E confirm – confirmation of inhibitors of human JMJD2E demethylase. shares compounds with JMJD2A Tudor. Recombinant JMJD2E, FDH-coupled NADH fluorescence (FDH is formaldehyde dehydrogenase). Potency, µM (highest dose often 56.8 µM), inactives show at the highest dose activity change, negative = inhibition, actives largely listed as inhibitors. hit rate 93% among 140
FDH inh – blocks Pseudomonas putida formaldehyde dehydrogenase, flagging JMJD2E artifacts; FDH enzyme assay, NADH fluorescence kinetic; AID 2680; hit rate 10% among 140; shares compounds with JMJD2A Tudor; Potency, µM (doses to about 56.7 µM), for inactives: at the highest dose activity, negative = inhibition, most hits filed as inhibitors
G9a inh-2 – confirmation of human histone methyltransferase G9a inhibitors. shares compounds with JMJD2A Tudor. G9a H3K9 monomethylation, AlphaScreen, 2 h. Potency, µM, most hits filed as inhibitors. hit rate 89% among 370. AID 588344; also: potency is read from the fitted curve at half-maximal effect; nearly all actives have a fitted effect of over 65% in size
RGS4 confirm – inhibits human RGS4, hit validation; hit rate 80% among 25; shares compounds with JMJD2A Tudor; RGS4 GAP activity, Transcreener GDP fluorescence polarization; Potency, µM, hits mostly inhibitors
* = called active by the depositor; [ ] = dose if it differs, or a comment. A selection: hits, their analogues and other compounds. The true share with any hit is near 12%. Calls follow the shape of the dose curve; as a rule, active = well fitted curve in the direction sought with a large enough effect; inconclusive = small, poorly fitted or top-dose-only effect, or another doubt; inactive = no such curve, though single readings can be large; an effect the other way counts as inactive or inconclusive.

Screening COc1ccc(CN(Cc2ccccc2)C(=O)Nc2ccccc2)cc1COc1ccc(NC(C)=O)cc1 returned HP1b binding inh 17% and JMJD2A Tudor inconclusive.
CCOc1cccc(CNc2ccc(O)cc2)c1OCc1ccccc1Cl was read as G9a inh-1 4.5µM*, BAZ2B inh inconclusive, Sfp inh -13%, HP1b binding inh inconclusive, JMJD2A Tudor 45µM*, PLK1 PBD block -6% and G9a inh-2 3.2*.
`O=C(CNC(=O)c1sc2ccccc2c1Cl)NCc1ccccc1` gave G9a inh-1 16%, BAZ2B inh -17%, Sfp inh 7%, HP1b binding inh 28%, JMJD2A Tudor -7% and PLK1 PBD block 3%.
For O=c1[nH]c(CN2CCN(C/C=C/c3ccccc3)CC2)nc2ccccc12 the results were G9a inh-1 inconclusive, BAZ2B inh 4%, Sfp inh -1%, HP1b binding inh 4%, JMJD2A Tudor -33% and PLK1 PBD block -1%.
`CCOC(=O)c1cnc(-n2nc(C)cc2C)nc1Nc1ccc(N(C)C)cc1` gave G9a inh-1 0.89µM*, BAZ2B inh 1.8µM*, Sfp inh -12%, HP1b binding inh inconclusive, JMJD2A Tudor 1.1µM*, PLK1 PBD block -11% and G9a inh-2 1.6*.
Screening O=C(CNC(=O)OCc1ccccc1)Nc1ccc(F)cc1 returned G9a inh-1 inconclusive, BAZ2B inh 3%, HP1b binding inh 16%, JMJD2A Tudor inconclusive, PLK1 PBD block -11% and G9a inh-2 inconclusive.
Cc1cc(F)ccc1NC(=O)C1CCC(CNS(=O)(=O)c2ccc3c(c2)CCCC(=O)N3)CC1 (stereo unspecified) was read as G9a inh-1 0%[59 µM], BAZ2B inh -1%, HP1b binding inh 23% and JMJD2A Tudor 4%.
For CCOCCCNc1nc(C)nc2c1nnn2Cc1c(F)cccc1Cl the results were G9a inh-1 4%, BAZ2B inh -23%, Sfp inh 16%, HP1b binding inh 23%, JMJD2A Tudor -10% and PLK1 PBD block 6%.
O=[N+]([O-])c1ccc(-c2nnc3n2CCCCC3)cc1 was read as G9a inh-1 60%, BAZ2B inh -2%, Sfp inh 4%, HP1b binding inh -2%, JMJD2A Tudor -13% and PLK1 PBD block -3%.
Screening COc1cc(OC)c(C(=O)CCCN2CCCC2)c(OC)c1 returned G9a inh-1 inconclusive, BAZ2B inh 8%, Sfp inh 17%, HP1b binding inh 21%, JMJD2A Tudor -6%, PLK1 PBD block -2% and G9a inh-2 9.6*.
CC(=O)c1ccc(OCC(O)CN2CCN(CC(O)COc3ccc(C(C)=O)cc3)CC2)cc1 (stereo unspecified) was read as G9a inh-1 -1%[59 µM], BAZ2B inh 3%, Sfp inh 10%, HP1b binding inh 16%, JMJD2A Tudor -1% and PLK1 PBD block -8%.
Screening CNc1ncncc1-c1ccccc1C(F)(F)F returned G9a inh-1 inconclusive, Sfp inh inconclusive and RGS4 confirm 27*.
For CCOc1ccc(Cl)cc1/C=N/NC(=O)c1ccccc1 the results were G9a inh-1 20%[59 µM], BAZ2B inh 18%, Sfp inh -12%, HP1b binding inh 14%, JMJD2A Tudor -2% and PLK1 PBD block -6%.
`CC(C)COC(=O)N1CCCC1C(=O)Nc1nccs1` (stereo unspecified) gave G9a inh-1 inconclusive, BAZ2B inh -35%, Sfp inh 7%, HP1b binding inh -2%, JMJD2A Tudor -14%, PLK1 PBD block -18% and G9a inh-2 13*.
CCOc1cccc(CNc2ccc(O)cc2)c1OCc1ccc(Cl)cc1Cl was read as G9a inh-1 2.5µM*, BAZ2B inh inconclusive, Sfp inh 14µM*, HP1b binding inh inconclusive, JMJD2A Tudor -35%, PLK1 PBD block -6% and G9a inh-2 2.5*.
Screening COc1ccc(S(=O)(=O)N2CCOC2CNC(=O)C(=O)NCCCN2CCOCC2)cc1C (stereo unspecified) returned BAZ2B inh -4%, Sfp inh 0%, HP1b binding inh 40%, JMJD2A Tudor -10% and PLK1 PBD block 3%.
`O=S(=O)(NCc1ccccc1)c1cccc2cccnc12` gave G9a inh-1 16%[12.7 µM], BAZ2B inh -4%, Sfp inh 3%, HP1b binding inh 38%, JMJD2A Tudor -4% and PLK1 PBD block -5%.
For C1CCC(NC(=NC2C3CC4CC(C3)CC2C4)N2CCOCC2)CC1 (stereo unspecified) the results were G9a inh-1 25%[59 µM] and Sfp inh 15%.
O=C(CSc1ncn(-c2ccccc2)n1)Nc1nc2ccccc2s1 was read as G9a inh-1 inconclusive, BAZ2B inh -5%, Sfp inh inconclusive, HP1b binding inh -6%, JMJD2A Tudor 45µM*, PLK1 PBD block -23% and G9a inh-2 3.6*.
For CC1Cc2cc(/C(O)=C3/C(=O)C(=O)N(CCN4CCOCC4)C3c3cccc(Cl)c3)ccc2O1 (stereo unspecified) the results were G9a inh-1 0%[12.7 µM], BAZ2B inh -30%, Sfp inh 7%, HP1b binding inh 12%, JMJD2A Tudor -24% and PLK1 PBD block -10%.
Screening CCc1ccccc1N(C)C(=O)c1sc2nc3n(c(=O)c2c1C)CCCCC3 returned G9a inh-1 inconclusive, BAZ2B inh -26%, HP1b binding inh 40% and JMJD2A Tudor -13%.
Screening O=c1c2oc3ccccc3c2n(Cc2ccc(Cl)cc2)c(=O)n1Cc1ccc2c(c1)OCO2 returned G9a inh-1 -9%[59 µM], BAZ2B inh -14%, HP1b binding inh 20% and JMJD2A Tudor -14%.
CCOC(=O)C1CCN(Cc2ccc(O)c3ncccc23)CC1 was read as G9a inh-1 4µM*, BAZ2B inh 4µM*, Sfp inh 11%, HP1b binding inh -12%, JMJD2A Tudor 10µM*, PLK1 PBD block 27µM*, JMJD2E confirm 13µM* and FDH inh inconclusive.
